Screens: PubChem, National Center for Advancing Translational Sciences (NCATS)
MARV entry inh: inhibitors of Marburg virus binding or cell entry. hit rate 1.8% among 300,000. Potency, µM (doses to about 37.8 µM), without a hit: at the highest dose activity change, negative = inhibition, most hits filed as inhibitors. Marburg virus pseudotyped entry inhibition, cell reporter. AID 540276; calls by dose curve; tested in HEK293 cells; note: potency is the fitted concentration of half-maximal effect
HCMV antiviral: human cytomegalovirus inhibition | HFF cells, HCMV-luciferase reporter, 72 h; stronger effect = lower value | activity change, negative = inhibition, % at 57.5 µM | hit rate 4.5% among 410,000 | AID 1259415; in the data active = activity change below about -60%; inconclusive = no clear call, values can overlap the other calls; inactive = above about -39%
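Two compound doses tested in HFFs infected with HCMV-luciferase, MOI 1 PFU/cell, 72 h at 37C. Lysate luminescence read with OneGlo; data normalized against buffer-only and 10uM Salinomycin inhibitor controls.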
HCV inhibitor: inhibitors of hepatitis C virus infection; Huh7.5.1 HCVcc-Cre infection, luciferase reporter, 44 h; Potency, µM (top dose mostly 41.8 µM), without a hit: at the highest dose activity change, negative = inhibition, hits mostly inhibitors; hit rate 3.4% among 340,000; active = well fitted inhibition curve with a large enough effect; inconclusive = small, poorly fitted or top-dose-only effect, or another doubt; inactive = no such curve, though single readings can be large or run the other way; note: potency is the fitted concentration of half-maximal effect
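Whole-lifecycle infectious HCVcc-Cre system; cells 1,000/well, compound then virus (~0.5 moi) added 4 h after plating, 44 h culture. Luciferase read 15 sec following 15 min substrate incubation, room temp.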
VACV Venus inh: inhibitors of vaccinia virus (Venus reporter); AID 720580; Potency, µM (doses to about 36.5 µM), inactives show at the top dose activity change, negative = inhibition, actives largely listed as inhibitors; Vaccinia virus Venus reporter expression, fluorescence; hit rate 0.46% among 330,000; calls by dose curve; tested in A549 cells; note: potency is the fitted concentration of half-maximal effect; nearly all actives have a fitted effect of over 30% in size
Vaccinia mCherry: inhibitors of vaccinia virus infection (mCherry reporter signal); Vaccinia virus mCherry reporter infection, fluorescence; Potency, µM (series often up to 36.5 µM), for the others: at the top dose activity change, negative = inhibition, usual class: inhibitors; hit rate 0.63% among 310,000; AID 720579; calls by dose curve; tested in A549 cells; note: potency is the fitted concentration of half-maximal effect; nearly all actives have a fitted effect of over 35% in size
Lassa entry inh: Lassa virus entry inhibition. Lassa virus pseudotype entry inhibition, cell reporter. Potency, µM (highest dose often 37.9 µM), inactives show top-dose activity change, negative = inhibition, actives largely listed as inhibitors. hit rate 1.2% among 300,000. AID 540256; calls by dose curve; tested in HEK293 cells; note: potency is the fitted concentration of half-maximal effect; nearly all actives have a fitted effect of over 50% in size
* = called active by the depositor; i = inactive; u = inconclusive; x = no result shown; + = active, no number; ! = a repeat was not active; [ ] = dose if it differs, or a comment. Hits are enriched below; roughly 7.8% of the tested compounds scored in any of these assays. % is set by controls: 0 for no effect and ±100 for the full control effect.

SMILES	MARV entry inh	HCMV antiviral	HCV inhibitor	VACV Venus inh	Vaccinia mCherry	Lassa entry inh
O=C(Nc1ccc(N2CCN(C(=O)c3ccco3)CC2)c(Cl)c1)c1cc2ccccc2o1	u	-99*	3.5µM*	16µM*	11µM*	u
O=C1CN(S(=O)(=O)c2ccc(Cl)cc2C(F)(F)F)CCN1	21%[46.1 µM]	-60*	13%	-7%	2%	3%
C/C=N\NC(=O)COc1cc(C)ccc1C	-7%[46.1 µM]	-60*	15%	-23%	-14%	24%
COc1ccc(O)c2c(=O)c3c(OC)cc4c(c3oc12)C1C=COC1O4 (stereo not given)	x	-62*	x	x	-20%	x
COc1ccc(NC(=O)N2CCN(c3ccc([N+](=O)[O-])cc3)CC2)cc1OC	u	-34	10µM*	-8%	i	u
CCN(CC)CCN(C(=O)/C=C/c1cccs1)c1nc2ccc(OC)cc2s1	x	4	u	x	x	x
COC(=O)C1C(=O)C(C(=O)/C=C/c2ccccc2)C(=O)CC1(C)C (stereo not given)	-16%[46.1 µM]	-82*	-7%	u	11µM*	3%[46.1 µM]
C[C@H](NC(=O)c1ccccc1)C(=O)N1CCN(Cc2ccc3c(c2)OCO3)CC1	x	8	6%	x	x	x
Cn1c(=O)c2c(SCc3ccccn3)nc(CC(C)(C)C)nc2n(C)c1=O	x	28	u	-27%	-26%	x
COc1ccc(NC(=O)CSc2ncnc3c2cnn3CCc2ccccc2)cc1	u	102	2%	-20%	-21%[1.46 µM]	11µM*
O=C(O)CCSc1nc2ccccc2n1-c1ccccc1	-11%[46.1 µM]	31	7%	-6%	-10%	4%[46.1 µM]
O=C(/C=C/c1ccc(Cl)cc1)N1CCN(c2ccc([N+](=O)[O-])c(N3CCOCC3)c2)CC1	-10%	-38	7.9µM*	-12%	i	0%
Cc1cc(C)cc(-n2c(SCC(=O)N3CCC(C)CC3)nc3c([nH]c4ccccc43)c2=O)c1	x	25	x	-6%	-8%	12%[46.1 µM]
CC(C)(C)c1ccc(S(=O)(=O)/C=C/C#N)cc1	2.5µM*	x	x	-22%	-15%	3.7µM*
O=C(NC1CCCCC1)c1ccc2c(c1)OCO2	u	96	-1%	-10%	i	4%[46.1 µM]
C[n+]1ccc(/C=C/c2cc[n+](C)c3ccccc23)c2ccccc21	x	x	x	10µM*	u	x
Cc1ccc(NC(=O)CSc2nc3nc(C)c(Cc4ccccc4)c(C)n3n2)cc1	x	21	x	-12%	-7%	-2%[46.1 µM]
CCOc1cc(/C=N/NC(=O)N/N=C/c2ccc(O)c(OCC)c2)ccc1O	7.1µM*	25	u	u	u	u
CCN(C1=NS(=O)(=O)c2ccccc21)N(CC)S(=O)(=O)c1ccc(C)cc1	x	-69*	-24%	x	x	x
Cc1nc2ccc(S(=O)(=O)N(CC(=O)Nc3cccc(F)c3)Cc3ccccc3)cc2s1	x	-1	x	-6%	-4%	-4%[46.1 µM]
Cc1ccc2ccc[n+](Cc3ccccc3)c2c1	x	-82*	u	-28%	-20%	x
Clc1ccc(Cn2c(CN3CCCC3)nc3ccccc32)cc1	3.2µM*!	x	-7%[8.37 µM]	x	x	u
Cc1ccc(Cl)cc1NC(=O)CN1C(=O)c2ccccc2Sc2ncccc21	x	-9	x	-1%	-12%	15%[46.1 µM]
CCCCn1c(N)c(NCC(C)C)c(=O)[nH]c1=O	0%	-91*	6%	4%	10%	16%
Nc1c(Cl)cc(C2=NCCn3c2c2ccc([N+](=O)[O-])cc2[n+]3[O-])cc1Cl	x	u	10µM*	u	u	x
SMILES	MARV entry inh	HCMV antiviral	HCV inhibitor	VACV Venus inh	Vaccinia mCherry	Lassa entry inh
O=C(Nc1ccc(NC(=O)c2ccc(Cl)c(S(=O)(=O)N3CCOCC3)c2)cc1)c1ccccc1	u	-25	u	-20%	-14%	u
CCN1CCN(c2ccc(NC(=O)CCc3c(C)nc4c(-c5ccc(F)cc5)c(C)nn4c3C)cc2)CC1	x	-60*	2.5µM*	u	u	x
CN1CCN(c2cc(N3CCc4ccccc4C3)c(F)cc2[N+](=O)[O-])CC1	u	-14	u	u	10µM*	u
CN=c1scc(C)n1/N=C/c1ccc(O)cc1	u	82	u	-14%	x	u
Cc1ccc(NC(=O)CN2C(=O)C(C)(C)c3cc(S(=O)(=O)N4CCCCC4)ccc32)c(Br)c1	x	-26	x	-11%	-6%	u
COc1ccc(C(CNC(=O)Cc2ccccc2Cl)N2CCCCC2)cc1 (stereo not given)	4µM*	-37	10%	-19%	-10%	-11%[46.1 µM]
COc1ccc(-c2nc(CNS(=O)(=O)c3ccc(C)cc3)cs2)cc1	u	19	x	-6%	-5%	u
CCCCn1c(=O)c2oc3ccccc3c2n(Cc2cccc(F)c2)c1=O	x	-33	x	-6%	-11%	0%[46.1 µM]
COc1cc2c(NC3CCN(C)CC3)nc(N3CCCCC3)nc2cc1OCCOCCN(C)C	x	x	x	13µM*	10µM*	x
CCOCCCNC(=O)C1CCCN(Cc2nc(-c3ccc(CC)cc3)oc2C)C1 (stereo not given)	u	-8	x	-23%	u	-24%[46.1 µM]
CCOc1ccc(OCC)c(NC(=O)C2CCN(c3nnc(-n4cccc4)s3)CC2)c1	x	0	x	-18%	-2%	20%[46.1 µM]
COc1cc2c(NC3CCN(C)CC3)nc(N3CCCN(C)CC3)nc2cc1OCCCN(C)C	x	x	x	u	-24%	x
CCOc1cc(/C=N/NC(=O)c2ccccc2OCc2ccc(F)cc2)ccc1O	x	-82*	u	x	x	x
CCc1ccc2nc(N3CCN(C(=O)c4ccccc4)CC3)sc2c1	x	u	x	-24%	-14%	-8%[46.1 µM]
CC(=O)NC(c1ccc(Cl)cc1)c1c(O)ccc2ccc(O)cc12 (stereo not given)	u	-4	-7%	-10%	-18%	15%
O=C(c1cccnc1)C1CCCN(Cc2ccc3c(c2)CN(C(=O)c2cnccn2)CCO3)C1 (stereo not given)	x	x	x	3%	-4%	x
O=C1/C(=C\c2ccco2)SC(=S)N1C1CCS(=O)(=O)C1 (stereo not given)	u	-74*	11%	4%	u	-6%
Cc1cccc(CN2CCN(C3CN(Cc4cn(Cc5cccc(Cl)c5)nn4)S(=O)(=O)C3)CC2)c1 (stereo not given)	x	u	x	-16%	9%	x
CC(=O)c1cc(-c2ccccc2)n(CC(=O)Nc2ccc(C)cc2C)c1C	x	+	x	-11%	-16%	3%[46.1 µM]
COc1ccc(CCC(=O)N2CCN(c3ccc([N+](=O)[O-])cc3)CC2)cc1OC	u	-68*	32µM*	-18%	-9%	2%[46.1 µM]
Nc1c(Br)cc(Br)c2c1-c1ccc([N+](=O)[O-])cc1C2	6%	-80*	u	-13%	i	17%
Cc1nc2ccccc2n1Cc1ccc(Cl)cc1	x	-89*	u	u	-10%	x
O=C1CS(=O)(=O)N(Cc2ccccc2F)c2ccc(Br)cc21	x	-11	-1%	-12%	-2%	x
